FMDV inh – antivirals against foot and mouth disease virus | 410,000 tested, 1.2% active | Potency, µM (doses to about 57.9 µM), for the others: at the highest dose activity change, negative = inhibition, usual class: inhibitors | FMDV antiviral cell-based qHTS; calls by dose curve; tested in HEK293T cells; also: read-out not given here; potency is read from the fitted curve at half-maximal effect; nearly all actives have a fitted effect of over 45% in size
HCV inhibitor – HCV inhibition; Huh7.5.1 HCVcc-Cre infection, luciferase reporter, 44 h; Potency, µM (top dose mostly 41.8 µM), for the others: top-dose activity change, negative = inhibition, hits mostly inhibitors; 340,000 tested, 3.4% active; AID 651820; also: potency is read from the fitted curve at half-maximal effect
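A cell-based infection assay in which seeded cells (1,000 per well) receive test compound after 4 h, are inoculated with HCVcc-Cre at approximately 0.5 moi, and are incubated 44 h before luminescence detection.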
Vaccinia mCherry – vaccinia inhibition (mCherry reporter). Potency, µM (top dose mostly 36.5 µM), for inactives: at the highest dose activity change, negative = inhibition, most hits filed as inhibitors. Vaccinia virus mCherry reporter infection, fluorescence. AID 720579. 310,000 tested, 0.63% active; calls by dose curve; tested in A549 cells; also: potency is read from the fitted curve at half-maximal effect; nearly all actives have a fitted effect of over 35% in size
VACV Venus inh – vaccinia inhibition (Venus reporter) | Vaccinia virus Venus reporter expression, fluorescence | Potency, µM (doses to about 36.5 µM), for the others: top-dose activity change, negative = inhibition, hits mostly inhibitors | 330,000 tested, 0.46% active | AID 720580; calls by dose curve; tested in A549 cells; also: potency is read from the fitted curve at half-maximal effect; nearly all actives have a fitted effect of over 30% in size
HCMV inh – inhibitors of human cytomegalovirus; AID 1259415; activity change, negative = inhibition, % at 57.5 µM; HFF cells, HCMV-luciferase reporter, 72 h; active compounds read low; 410,000 tested, 4.5% active; in the data active = activity change below about -60%; inconclusive = no clear call, values can overlap the other calls; inactive = above about -39%
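Screen run at 2 compound doses on HFFs infected with reporter HCMV, MOI 1 PFU/cell. Luciferase activity from cell lysates at 72 h post infection gave inhibition relative to buffer-only and Salinomycin wells.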
Giardia FBPA inh – inhibitors of Giardia lamblia fructose-1,6-bisphosphate aldolase | A8B2U2 | purified Giardia FBPA | Potency, µM (top dose mostly 59.6 µM), for the others: at the highest dose activity, negative = inhibition, hits mostly inhibitors | 290,000 tested, 0.71% active | AID 2451; also: potency is read from the fitted curve at half-maximal effect; nearly all actives have a fitted effect of over 55% in size
Target sequence (A8B2U2 whole entry, looked up): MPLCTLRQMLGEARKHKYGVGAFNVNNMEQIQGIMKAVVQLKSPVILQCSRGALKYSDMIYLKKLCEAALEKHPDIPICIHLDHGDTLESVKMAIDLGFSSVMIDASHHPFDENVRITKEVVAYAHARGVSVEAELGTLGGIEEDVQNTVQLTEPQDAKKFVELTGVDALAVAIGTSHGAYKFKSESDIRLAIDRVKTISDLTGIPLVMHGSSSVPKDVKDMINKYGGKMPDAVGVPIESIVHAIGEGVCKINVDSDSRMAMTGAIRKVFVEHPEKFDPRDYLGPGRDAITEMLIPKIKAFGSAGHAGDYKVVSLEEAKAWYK
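Giardia FBPA (40 nM reagent) was preincubated 10 min at RT with compound (up to 57.5 uM final), then substrate plus GAPDH/TPI/NAD/arsenate coupling system with diaphorase/resazurin was added; resorufin fluorescence (525/598 nm) was read after 20 min.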
Starred values were filed as active, the others as inactive; i = inactive; ? = inconclusive; . = not tested or not shown; ! = not confirmed by another sample. This is a sample that favours compounds with a hit; in the whole collection about 7.5% have one here. Unless noted, calls follow the shape of the dose curve; as a rule, active = well fitted curve in the direction sought with a large enough effect; inconclusive = small, poorly fitted or top-dose-only effect, or another doubt; inactive = no such curve, though single readings can be large; an effect the other way counts as inactive or inconclusive. % is scaled to controls: 0 for no effect and ±100 for the full control effect.

SMILES	FMDV inh	HCV inhibitor	Vaccinia mCherry	VACV Venus inh	HCMV inh	Giardia FBPA inh
Brc1ccc2ncnc(NCc3ccco3)c2c1	14.1µM*	25.1µM*	-0.8%	-27.3%	-87.1*	1.0%
CCOc1ccccc1Cn1c(=O)sc2ccccc21	-14.2%	10.1%	-2.0%	-8.5%	-66.1*	13.3%
CC(=O)N(c1ccc2ccccc2c1)C1SC(=O)N(c2cccc(C)c2)C1=O (stereo not given)	.	.	-7.1%	-9.0%	.	.
COc1ccc(NC(=O)c2ccco2)cc1NC(=O)c1ccc(OC(C)C)cc1	6.1%	.	-8.6%	-7.1%	-4.9	.
COc1ccc2nc(NN=C(C)c3ccccn3)cc(C)c2c1	-15.3%	?	1µM*	?	-98.7*	.
COc1ccc(/C=C/C(=O)c2cc(Cl)cc(Cl)c2O)c(OC)c1	1.6%	?	-1.8%	0.3%	?	-2.5%
CC(CC(=O)N1CCN(S(=O)(=O)c2ccc(Cl)cc2)CC1)n1cncn1 (stereo not given)	0.0%	-0.6%	7.9%	-1.2%	-9.7	1.0%
CC(C)CC1C(=O)N(Cc2cn(CCC3OCCO3)nn2)CCS(=O)(=O)N1Cc1ccc(-c2ccccc2)cc1 (stereo not given)	?	.	i	-21.1%	-18.8	.
COc1ccc(Cl)cc1C(=O)O/N=C(\N)c1ccncc1	10.3%	22.4µM*	-3.9%	-6.0%	40.1	9.7%
O=C(C1CCCN(S(=O)(=O)c2cccc3nsnc23)C1)N1CCc2ccccc21 (stereo not given)	25.1µM*	?	-23.2%	-29.7%	-10.7	-2.5%
Cc1nc2sccn2c1CN1Cc2ccccc2OC(c2ccccc2F)C1 (stereo not given)	-20.2%	.	-6.4%	-0.1%	.	.
Cc1ccc(S(=O)(=O)Oc2ccccc2/C=N/N=C(N)N)cc1	-28.5%	-2.2%	?	-14.9%	?	?
COc1ccc2c(c1)CCc1cc(C(=O)N3CCN(c4ccc(N5CCOCC5)nn4)CC3)sc1-2	?	10µM*	4.2%	-19.2%	.	?
CC(=O)Nc1ccc(-c2csc(NC(=O)C3CCN(S(=O)(=O)c4cccs4)CC3)n2)cc1	?	?	-0.1%	-25.5%	-69.3*	-5.4%
CCOc1cc(CNCCCN2CCOCC2)ccc1OCC(=O)Nc1cccc2ccccc12	4.9%	14.1µM*	.	.	?	-1.0%
O=CNc1ccc2c3c(cccc13)-c1ccccc1-2	52.6%	2.82µM*	-26.4%	-26.2%	34.2	.
Cc1c(Cl)cccc1NC(=O)CCCn1nc(C)c2sc3ccccc3c2c1=O	-16.9%	.	-10.9%	-6.6%	28.0	.
O=C(Nc1ccc(-c2csc(Nc3ccccc3)n2)cc1)c1ccccc1	-20.5%	?	?	?	-63.1*	-0.7%
CCOc1ccc(-n2ccnc(SCC(=O)NCc3cccc(OC)c3)c2=O)cc1	9.2%	?	?	-24.5%	-34.1	.
CCOC(=O)c1cc2[nH]c3ccccc3c2[n+](-c2ccc([N+](=O)[O-])cc2)c1N	?	10.8%	-16.2%	-7.9%	-91.0*	0.8%
Cc1ccc(C(C(=O)NCc2ccc(F)cc2)N(Cc2ccco2)C(=O)c2snc(C(N)=O)c2N)o1 (stereo not given)	18.2%	?	?	-16.2%	-81.5*	-1.0%
O=C(COC(=O)c1cc([N+](=O)[O-])ccc1Cl)NC1CCCC1	0.0%	-4.5%	.	.	-9.6	0.3%
CCN1C/C(=C\c2cc(OC)c(OC)c(OC)c2)C2=NN(c3ccccc3)C(c3cc(OC)c(OC)c(OC)c3)C2C1 (stereo not given)	-24.6%	-8.7%	i	-11.0%	135.4	.
CCCCNc1cc(Cl)nc(N)n1	-5.2%	-2.8%	-11.6%	-14.8%	4.4	-15.9%
Cc1nn(CC(=O)N2CCN(c3cccc(C(F)(F)F)c3)CC2)c(=O)c2cccn12	-21.3%	-28.3%	-28.1%	?	-66.8*!	2.2%
